For some assays here: Entries with a potency or affinity are not part of this list.
What was measured:
Design in all cases: scale not given: direction of the effect not stated beside the values
[1] = target: Protein translocase subunit SecA (Escherichia coli (strain K12)) (UniProt P10408); assay: Assay to Identify E. coli SecA ATPase Inhibitors; assay type: functional; conditions: 30 µM
[2] = target: T1, Ubiquitin-activating enzyme e1, putative (Leishmania donovani (strain BPK282A1)) (UniProt E9BSI1); assay: Leishmania donovani Ubiquitin Activating Enzyme (LdE1); assay type: functional; conditions: 30 µM
T1 sequence (whole entry): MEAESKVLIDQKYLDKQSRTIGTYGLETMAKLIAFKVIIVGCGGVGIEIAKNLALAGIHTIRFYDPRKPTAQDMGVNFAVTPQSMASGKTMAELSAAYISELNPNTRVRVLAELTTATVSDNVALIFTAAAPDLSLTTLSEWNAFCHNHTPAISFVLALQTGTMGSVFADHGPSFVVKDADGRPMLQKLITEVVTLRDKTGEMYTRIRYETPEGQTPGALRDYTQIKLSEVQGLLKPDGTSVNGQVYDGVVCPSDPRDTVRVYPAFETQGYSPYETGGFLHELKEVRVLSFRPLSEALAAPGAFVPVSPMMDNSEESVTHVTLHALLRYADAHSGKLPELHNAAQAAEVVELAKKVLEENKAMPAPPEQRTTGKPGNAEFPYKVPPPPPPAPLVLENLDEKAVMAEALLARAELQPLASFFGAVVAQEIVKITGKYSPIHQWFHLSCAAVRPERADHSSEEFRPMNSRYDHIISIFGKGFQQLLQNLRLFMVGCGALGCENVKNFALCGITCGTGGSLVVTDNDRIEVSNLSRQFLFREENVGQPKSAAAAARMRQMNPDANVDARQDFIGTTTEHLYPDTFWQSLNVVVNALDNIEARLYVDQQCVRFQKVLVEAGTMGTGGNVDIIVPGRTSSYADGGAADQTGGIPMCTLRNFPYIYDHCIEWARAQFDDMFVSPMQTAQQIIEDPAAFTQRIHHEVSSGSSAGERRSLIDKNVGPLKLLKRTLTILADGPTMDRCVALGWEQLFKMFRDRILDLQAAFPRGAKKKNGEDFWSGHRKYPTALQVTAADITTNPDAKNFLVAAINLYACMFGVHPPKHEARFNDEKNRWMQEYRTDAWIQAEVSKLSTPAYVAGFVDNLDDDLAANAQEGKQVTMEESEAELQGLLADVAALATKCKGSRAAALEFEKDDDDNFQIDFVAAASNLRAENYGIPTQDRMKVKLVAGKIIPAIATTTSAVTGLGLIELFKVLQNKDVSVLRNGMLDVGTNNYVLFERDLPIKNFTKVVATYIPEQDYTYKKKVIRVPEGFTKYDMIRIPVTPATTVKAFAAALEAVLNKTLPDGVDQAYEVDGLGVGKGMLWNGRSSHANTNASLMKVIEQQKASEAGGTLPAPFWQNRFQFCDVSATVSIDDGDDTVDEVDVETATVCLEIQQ

[3] = target: AMP-activated protein kinase, AMPK (Homo sapiens) (UniProt P54646+O43741+P54619+Q9UGJ0+Q9Y478+Q13131+Q9UGI9); assay: AMP-dependent Kinase enzyme assay. An in vitro enzyme assay that detects ADP turnover that is directly proportional to AMPK activity. This uses naive AMPK that is activated during the assay with MK-8722; assay type: functional; conditions: 30 µM
[4] = target: Sialic acid-binding Ig-like lectin 9 (Homo sapiens) (UniProt Q9Y336); assay: Hs-Siglec9 ALPHAscreen SOP 20170721; conditions: 10 µM
[5] = test system: Trypanosoma cruzi; assay: Trypanosoma cruzi phosphomannomutase and mannose-1-phosphate guanylyltransferase assay; assay type: functional; conditions: 10 µM
[6] = target: T2, Arginase-2, mitochondrial (Homo sapiens) (UniProt P78540); assay: in vitro enzyme assay to detect the production of urea directly proportional to the activity of Arginase II; assay type: functional; conditions: 33.3 µM; note: in the data most compounds retested in dose-response had high values
T2 sequence (whole entry): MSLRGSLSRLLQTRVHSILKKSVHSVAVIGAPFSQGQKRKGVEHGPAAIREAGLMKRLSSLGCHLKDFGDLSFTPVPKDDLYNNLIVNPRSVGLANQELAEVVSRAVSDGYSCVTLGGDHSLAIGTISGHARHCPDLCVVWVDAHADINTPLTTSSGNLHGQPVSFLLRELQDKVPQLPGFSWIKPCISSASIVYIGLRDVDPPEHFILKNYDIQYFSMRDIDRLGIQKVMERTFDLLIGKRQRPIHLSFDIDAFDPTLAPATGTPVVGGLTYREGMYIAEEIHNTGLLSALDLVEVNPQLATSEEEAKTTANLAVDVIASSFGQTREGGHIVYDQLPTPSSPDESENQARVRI

[7] = target: T3, Proteasome subunit beta (Trypanosoma cruzi) (UniProt O96673); assay: Trypanosoma cruzi proteasome chymotrypsin-like activity (TcProtChymo) assay.; note: in the data most compounds retested in dose-response had high values; assay type: functional; conditions: 9.37 µM
T3 sequence (whole entry): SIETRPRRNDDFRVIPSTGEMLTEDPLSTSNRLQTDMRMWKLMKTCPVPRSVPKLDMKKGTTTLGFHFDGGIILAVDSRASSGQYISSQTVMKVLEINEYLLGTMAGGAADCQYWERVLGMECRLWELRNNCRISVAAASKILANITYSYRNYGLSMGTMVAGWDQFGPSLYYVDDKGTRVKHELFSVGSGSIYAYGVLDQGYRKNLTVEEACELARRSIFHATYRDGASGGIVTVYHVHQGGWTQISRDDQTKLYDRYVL

[8] = species: Homo sapiens; assay: To identify inhibition of the IFN signalling (Jak-Stat) pathway via expression of an eGFP reporter gene under the control of an IFN-stimulated response element (ISRE) containing MxA promoter.; assay type: functional; conditions: 30 µM
[9] = target: T4, Tyrosyl-tRNA synthetase, putative (Trypanosoma cruzi (strain CL Brener)) (UniProt Q4DSP6); assay: Trypanosoma cruzi tyrosyl tRNA synthetase (TcYRS) _High Tyrosine SOP; assay type: functional; conditions: 30 µM; note: in the data most compounds retested in dose-response had high values
T4 sequence (whole entry): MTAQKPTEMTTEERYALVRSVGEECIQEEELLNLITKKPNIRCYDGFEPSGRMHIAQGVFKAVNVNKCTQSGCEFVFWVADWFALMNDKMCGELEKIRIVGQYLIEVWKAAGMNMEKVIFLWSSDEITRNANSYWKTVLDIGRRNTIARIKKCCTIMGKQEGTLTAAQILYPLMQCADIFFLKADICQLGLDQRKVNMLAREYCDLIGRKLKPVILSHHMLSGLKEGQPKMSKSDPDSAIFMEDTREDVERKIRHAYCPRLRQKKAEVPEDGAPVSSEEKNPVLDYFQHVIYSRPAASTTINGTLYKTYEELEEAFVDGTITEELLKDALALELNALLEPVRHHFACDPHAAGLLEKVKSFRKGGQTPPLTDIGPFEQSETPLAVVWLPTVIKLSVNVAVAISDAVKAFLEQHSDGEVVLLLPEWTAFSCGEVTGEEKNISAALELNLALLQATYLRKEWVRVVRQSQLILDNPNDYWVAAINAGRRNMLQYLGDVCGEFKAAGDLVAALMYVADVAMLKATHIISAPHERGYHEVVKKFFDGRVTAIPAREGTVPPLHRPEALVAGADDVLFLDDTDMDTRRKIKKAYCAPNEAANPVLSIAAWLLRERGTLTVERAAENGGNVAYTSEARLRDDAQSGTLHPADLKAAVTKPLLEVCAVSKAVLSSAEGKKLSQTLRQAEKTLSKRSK

[10] = target: T4, Tyrosyl-tRNA synthetase, putative (Trypanosoma cruzi (strain CL Brener)); assay: Trypanosoma cruzi tyrosyl tRNA synthetase (TcYRS) SOP; assay type: functional; conditions: 30 µM
[11] = target: Chromo domain-containing protein 1 (Saccharomyces cerevisiae (strain ATCC 204508 / S288c) (Baker's yeast)) (UniProt P32657); assay: ScCHD-1 Enzyme Inhibition Assay; assay type: functional; conditions: 30 µM; note: in the data most compounds retested in dose-response had high values
Sequence of Chromo domain-containing protein 1 (Saccharomyces cerevisiae (strain ATCC 204508 / S288c) (Baker's yeast)) (P32657 whole entry, the tested form may be a part): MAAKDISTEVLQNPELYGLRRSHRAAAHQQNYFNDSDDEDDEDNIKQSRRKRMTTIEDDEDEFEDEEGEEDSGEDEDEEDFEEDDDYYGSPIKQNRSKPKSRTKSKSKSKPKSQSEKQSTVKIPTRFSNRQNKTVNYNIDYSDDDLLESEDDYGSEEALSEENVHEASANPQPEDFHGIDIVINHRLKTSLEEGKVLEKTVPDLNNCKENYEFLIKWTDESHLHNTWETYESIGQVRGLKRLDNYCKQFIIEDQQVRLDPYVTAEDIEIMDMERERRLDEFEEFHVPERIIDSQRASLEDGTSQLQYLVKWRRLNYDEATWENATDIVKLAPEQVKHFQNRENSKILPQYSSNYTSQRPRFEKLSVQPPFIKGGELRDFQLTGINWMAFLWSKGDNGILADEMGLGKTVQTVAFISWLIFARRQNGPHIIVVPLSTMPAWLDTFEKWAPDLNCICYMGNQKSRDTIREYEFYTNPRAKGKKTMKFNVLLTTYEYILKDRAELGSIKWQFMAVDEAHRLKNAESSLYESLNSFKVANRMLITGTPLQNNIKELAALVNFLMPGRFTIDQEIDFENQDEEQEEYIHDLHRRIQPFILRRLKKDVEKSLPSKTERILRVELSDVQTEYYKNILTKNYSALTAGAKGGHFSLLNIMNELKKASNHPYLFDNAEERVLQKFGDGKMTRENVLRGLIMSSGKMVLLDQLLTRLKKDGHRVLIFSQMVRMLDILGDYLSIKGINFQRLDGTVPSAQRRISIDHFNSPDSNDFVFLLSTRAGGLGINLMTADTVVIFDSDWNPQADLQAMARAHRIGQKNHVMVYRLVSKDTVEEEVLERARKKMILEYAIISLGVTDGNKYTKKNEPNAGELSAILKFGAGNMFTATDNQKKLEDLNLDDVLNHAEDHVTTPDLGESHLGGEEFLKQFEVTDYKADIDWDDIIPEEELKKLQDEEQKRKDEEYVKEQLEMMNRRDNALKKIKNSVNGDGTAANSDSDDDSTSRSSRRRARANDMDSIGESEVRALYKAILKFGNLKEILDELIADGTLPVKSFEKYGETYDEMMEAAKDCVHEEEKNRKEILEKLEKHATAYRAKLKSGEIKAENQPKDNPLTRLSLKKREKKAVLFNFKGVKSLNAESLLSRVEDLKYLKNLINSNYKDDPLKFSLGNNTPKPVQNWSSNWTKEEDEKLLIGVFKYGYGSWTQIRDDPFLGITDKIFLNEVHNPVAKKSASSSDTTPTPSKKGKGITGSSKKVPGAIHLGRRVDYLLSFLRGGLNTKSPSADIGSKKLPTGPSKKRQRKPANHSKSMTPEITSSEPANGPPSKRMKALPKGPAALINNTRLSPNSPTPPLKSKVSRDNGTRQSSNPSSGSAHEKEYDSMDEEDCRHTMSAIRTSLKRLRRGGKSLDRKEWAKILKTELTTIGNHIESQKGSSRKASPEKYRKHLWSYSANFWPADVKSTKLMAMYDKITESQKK

Sequence of Protein translocase subunit SecA (Escherichia coli (strain K12)) (P10408 whole entry): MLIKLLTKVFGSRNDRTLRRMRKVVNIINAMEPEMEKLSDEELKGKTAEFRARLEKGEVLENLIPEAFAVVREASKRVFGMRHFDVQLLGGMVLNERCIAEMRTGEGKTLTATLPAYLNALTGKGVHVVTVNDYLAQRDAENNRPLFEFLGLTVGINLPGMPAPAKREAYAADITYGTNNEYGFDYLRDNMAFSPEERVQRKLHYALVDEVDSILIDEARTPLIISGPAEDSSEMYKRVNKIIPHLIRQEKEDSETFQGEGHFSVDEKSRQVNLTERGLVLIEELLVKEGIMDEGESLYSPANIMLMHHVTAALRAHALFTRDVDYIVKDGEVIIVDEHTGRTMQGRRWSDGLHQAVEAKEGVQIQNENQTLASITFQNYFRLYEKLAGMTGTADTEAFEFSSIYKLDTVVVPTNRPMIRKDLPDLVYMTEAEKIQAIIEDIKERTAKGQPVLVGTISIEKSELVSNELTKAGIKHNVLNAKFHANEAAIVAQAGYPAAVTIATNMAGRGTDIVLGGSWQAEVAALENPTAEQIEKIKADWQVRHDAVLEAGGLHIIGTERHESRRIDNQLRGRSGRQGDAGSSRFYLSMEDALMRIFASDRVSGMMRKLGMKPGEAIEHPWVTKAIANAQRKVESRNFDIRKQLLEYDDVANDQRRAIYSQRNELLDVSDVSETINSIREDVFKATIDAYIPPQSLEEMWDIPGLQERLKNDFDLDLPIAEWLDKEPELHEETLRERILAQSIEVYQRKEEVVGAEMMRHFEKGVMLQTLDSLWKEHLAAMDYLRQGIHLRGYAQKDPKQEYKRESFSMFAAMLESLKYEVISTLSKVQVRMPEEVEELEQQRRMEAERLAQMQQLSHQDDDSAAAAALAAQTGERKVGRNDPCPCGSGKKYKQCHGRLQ
Sequence of Sialic acid-binding Ig-like lectin 9 (Homo sapiens) (Q9Y336 whole entry): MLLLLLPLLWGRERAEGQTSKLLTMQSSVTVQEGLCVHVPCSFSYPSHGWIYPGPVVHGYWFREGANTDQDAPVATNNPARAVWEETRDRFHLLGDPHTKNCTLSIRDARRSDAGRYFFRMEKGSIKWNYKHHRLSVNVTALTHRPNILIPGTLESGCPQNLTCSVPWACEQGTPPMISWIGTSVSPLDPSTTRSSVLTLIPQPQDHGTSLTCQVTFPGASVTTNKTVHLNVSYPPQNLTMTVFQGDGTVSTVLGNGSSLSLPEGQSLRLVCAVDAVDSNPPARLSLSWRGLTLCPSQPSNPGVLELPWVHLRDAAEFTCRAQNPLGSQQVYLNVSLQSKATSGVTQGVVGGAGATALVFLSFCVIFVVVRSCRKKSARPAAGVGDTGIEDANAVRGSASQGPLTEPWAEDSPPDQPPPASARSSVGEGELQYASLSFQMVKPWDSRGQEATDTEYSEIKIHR

Row | Structure (SMILES) | Percent Effect [1] | Percent Effect [2] | Percent Effect [3] | Percent Effect [4] | Percent Effect [5] | Percent Effect [6] | Percent Effect [7] | Percent Effect [8] | Percent Effect [9] | Percent Effect [10] | Percent Effect [11]
1 | Cc1nccc(C(=O)N2CCCN(Cc3cnn(C(C)C)c3)CC2)n1 | -7.35% | -8.11% | 0.58% | 14.6% | -2.93% | -0.833% | 7.35% | 1.24% | 5.94% | 11% | 6.2%
2 | O=C(c1cccc(Cl)c1)N1CCCn2c(CN3CCCCC3)nnc2C1 | -9.25% | 8% | -3.61% | 1.72% | -6.3% | -2.1% | 0.441% | 10.4% | 4.25% | 3.85% | -2.51%
3 | CCc1cc(NCCc2ccc(O)cc2)n2nccc2n1 | -0.557% | 5.48% | 93.2% | 6.39% | 2.35% | 25% | 9.58% | 46.2% | 3.23% | 15% | -4.87%
4 | Fc1ccc(CN2CCC(c3nccnc3-n3ccnc3)CC2)cc1 | -8.16% | 17.6% | 8.26% | 0.663% | 3.75% | -3.02% | 12.5% | 17.9% | 3.23% | 3.9% | -17.3%
5 | Cc1nc(C)n(CC2CCCN(c3ncnc4[nH]ccc34)C2)n1 (configuration not stated) | -4.25% | 11.4% | 69.9% | 5.73% | -4.21% | 0.645% | 15.8% | 42.8% | 6.25% | 5.06% | -4.67%
6 | CN1CCCC(CNC(=O)N2CCN(Cc3ccon3)CC2)C1 (configuration not stated) | -5.29% | 2.67% | -3.4% | 1.23% | 3.02% | -1.04% | 1.74% | 5.23% | 4.92% | 8.64% | -5.38%
7 | Cc1cc(Nc2nc(C)cs2)nc(C2CCCCN2CCO)n1 (configuration not stated) | -0.14% | 1.35% | -0.107% | -8.52% | 7.12% | -5.34% | 13.9% | -9.01% | 4.3% | 11.7% | -23.2%
8 | Cc1n[nH]c(C2CN(C(=O)c3cc(Cl)c[nH]3)CCO2)n1 (configuration not stated) | -1.17% | 2.63% | 11.8% | -0.307% | -0.876% | -3.55% | 5.27% | -2.14% | 4.25% | 5.2% | 0.543%
9 | Cc1cc(C)n(CC2CCCCN2CC(=O)Nc2cccnc2)n1 (configuration not stated) | -6.69% | 13.3% | -13.7% | 36.3% | 9.25% | 12.5% | -1.74% | 6.67% | 0.546% | 16.1% | -6.32%
10 | COc1cc(CNc2cnn(C)c2)cc2c1OCCO2 | -3.52% | -13.2% | -22.5% | 3.9% | 1.5% | -1.15% | 4.68% | -1.15% | -13.2% | -14.6% | -4.73%
11 | CCCc1nc(C)cc(N2CCC3(CCC(=O)N(CC4CC4)C3)CC2)n1 | -2.3% | 8.11% | -0.987% | 3.81% | -3.03% | 3.23% | 8.67% | 1.04% | -5.38% | 13.6% | -4%
12 | O=C1N(c2ccc(Br)cc2)Cc2nc(=O)[nH]n21 | -6.3% | 22.7% | -2.95% | 0.772% | 1.38% | -1.58% | 4.44% | 7.62% | 5.29% | 15.4% | -11.8%
13 | COc1ccnc(N2CCN(C(=O)c3csc(C4CC4)n3)CC2)n1 | -4.82% | 2.7% | 2.76% | -1.98% | -2.05% | 4.22% | -0.601% | 0.351% | 0% | 8.64% | -4.46%
14 | c1coc(CN2C[C@H](OCC3CCOCC3)[C@H]3COC[C@H]32)c1 | -3.71% | 8.11% | 6.46% | -3.04% | -3.23% | -0.955% | 15.3% | 13.1% | 0% | 12.8% | 1.07%
15 | CC(C)c1ncc2c(n1)CN(Cc1nc(Cc3ccccc3)no1)CC2 | -3.61% | 10.8% | -1.07% | 3.74% | 2.69% | -2.77% | -5.92% | 10.2% | 17.8% | 23.2% | 0.435%
16 | CN(C)C(=O)CC1CC2(CCN(CC3CC3)CC2)c2cc(F)ccc21 (configuration not stated) | -6.7% | 5.41% | -8.18% | -5.86% | -2.44% | -4.14% | 3.14% | 5.88% | -5.41% | -2.56% | 5.46%
17 | CCc1nc(NS(=O)(=O)c2ccc(F)cc2C)no1 | -4.36% | -2.67% | -5.09% | 21.3% | 8.67% | -0.521% | -0.872% | 15.9% | 0.546% | 6.17% | -1.94%
18 | COc1ccc(CNC(C)c2ccc3[nH]c(=O)[nH]c3c2)cc1 (configuration not stated) | 0.617% | -5.41% | -4.65% | 13.3% | 1.23% | -6.81% | 0.36% | 22.4% | 1.48% | 1.24% | -9.21%
19 | Cc1ccc(CC(=O)N2CC[C@@H]3CN(CCN(C)C)CCO[C@@H]3C2)cc1 | -0.0347% | 8.11% | 9.51% | -10.3% | -7.33% | 2.87% | 19.7% | 4.98% | 4.32% | 5.13% | -4.03%
20 | Cc1ccc(=O)n(CC2(O)CCN(Cc3ccsc3)CC2)n1 | 1.03% | 1.35% | 9.78% | -1.02% | -4.74% | 3.02% | 12.9% | 2.32% | 7.53% | 9.09% | -6.08%
21 | CC(C)Cc1noc(CN2CCOC(Cn3cncn3)C2)n1 (configuration not stated) | -1.12% | 10.8% | 2.5% | -4.71% | -6.22% | 4.25% | 0.718% | 16.7% | 0% | 13.4% | -0.689%
22 | CCNC(=O)N1CCC2(C1)c1ccccc1S(=O)(=O)N2CCC(C)C (configuration not stated) | -3.49% | 5.33% | 5.91% | -1.77% | 5.99% | -52.5% | 5.3% | -14.8% | 1.04% | 0% | -0.42%

From ChEMBL document CHEMBL3988442, “University of Dundee, Small-Polar-MMV Screening Library” (2021)
